From PubChem BioAssay
Only some compounds are listed: those with a hit (about 3.6% of all), similar ones and a draw of the others.
mHTT CaM bind: disrupts binding of mutant huntingtin to calmodulin. P42858. AlphaScreen His-mHTT/GST-CaM binding, luminescence. inhibition, % at 15 µM. hit rate 3.6% among 190,000. AID 1671202
Pf apPOL inh: Pf-apPOL DNA polymerase inhibition | inhibition, % at 10 µM | hit rate 0.25% among 210,000 | AID 1794808 | Recombinant Pf-apPOL, molecular beacon fluorescence, 1.5 h
Hits are given with their value; 0 = inactive; - = not tested or not shown; ! = not active in a repeat. Cut-off read from the data, not from the text of the source: active = inhibition above about 50%; inactive = the rest.

SMILES | mHTT CaM bind | Pf apPOL inh
Cc1ccc(-c2ccc(CN3C(C(C)C)C(=O)N(Cc4cn(Cc5ccco5)nn4)CCS3(=O)=O)cc2)cc1 (centres undefined) | 65 | 0
COc1ccc(/C=c2\sc3nc4ccccc4n3c2=O)cc1Br | 0 | 0
NNC(=O)c1ccc2[nH]c3c(c2c1)CCCC3 | 0 | 0
COc1ccc(/C=C(\NC(=O)c2ccco2)C(=O)Nc2ccc([N+](=O)[O-])cc2)cc1 | 0 | 0
COCc1[nH]nc2c1C(c1ccc(OC)c(OC)c1)C(C#N)=C(N)O2 (centres undefined) | 0 | 0
O=C(c1ccc(C#CC2(O)CCCCC2)cc1)N1CCN(c2ccc([N+](=O)[O-])cc2)CC1 | 56 | 0
CCC(=O)NC(=Nc1nc(C)c2cc(C)c(C)cc2n1)NC(=O)CC | 0 | 52
Fc1ccc(Cn2cnc3ccccc32)cc1 | 0 | 0
c1ccc(-n2ncc3c2CCc2c-3[nH]c3ccccc23)cc1 | 0 | 0
Cc1cc(C)cc(NC(=O)C2CCN(c3nccc4sccc34)CC2)c1 | 0 | 0
CCc1[nH]nc(-c2ccc(F)c(F)c2)c1NC(=O)COC | 97 | 0
Cc1c(Cl)cccc1NC(=O)CCN1CCN(C/C=C/c2ccccc2)CC1 | 50 | 0
Cc1ccc(-c2ncc(C(=O)Nc3ccccc3Cl)c(-c3ccncc3)n2)cc1 | 0 | 56
Brc1ccc(-c2cc3n(c2)CCn2cccc2-3)cc1 | 84 | 0
Cc1cc(OCC(O)CN2CCN(C)CC2)ccc1Cl (centres undefined) | 0 | 0
CCCCN1CCN(C(=O)C2CCCN(c3ncccc3-c3noc(CC)n3)C2)CC1 (centres undefined) | 0 | 0
Cc1ccc(C(=O)c2ccccc2)cc1[N+](=O)[O-] | 0 | 0
OCCn1c(-c2ccc(Cl)c(Cl)c2)csc1=Nc1ccccc1 | 100.0 | 0
COc1cc(N)ccc1Cc1ccc(N)cc1OC | 0 | 0
C=CCN1C(=O)C(CC(=O)Nc2ccc(Br)cc2)SC1=Nc1ccc(O)cc1 (centres undefined) | 0 | 0
Cc1nnsc1C(=O)N1CCC(Cn2ccnc2-c2ccccc2)CC1 | 0 | 0
c1ccc(C2=NCCn3cccc32)cc1 | 0 | 0
O=[N+]([O-])c1cc(C=Nc2c(-c3ccco3)nc3ccccn23)ccc1Cl | 0 | 0
Cc1cc(C)cc(N2CC(C(=O)NCCN(C)C)CC2=O)c1 (centres undefined) | 0 | 0
O=C1OC(c2ccc(Cl)cc2)=C/C1=C\C=C\c1ccccc1 | 0 | 0
SMILES | mHTT CaM bind | Pf apPOL inh
COc1ccc(OC)c(C2C=C(Nc3ccccc3)C(=O)N2c2ccccc2)c1 (centres undefined) | 0 | 0
COCCn1cc2c3c(cccc31)CN(C(=O)c1cc(F)cc(F)c1)CC2 | 0 | 0
Cc1ccccc1-c1ccc(CN2C(C(C)C)C(=O)N(Cc3cn(CCC4OCCO4)nn3)CCS2(=O)=O)cc1 (centres undefined) | 71.1 | 0
OC(C#CC(O)(c1ccccc1)c1ccccc1)c1cccs1 (centres undefined) | 0 | 0
O=C1CC(CNS(=O)(=O)c2cccc(C(F)(F)F)c2)CN1c1ccc(Cl)cc1 (centres undefined) | 0 | 0
Cc1ccc(N2CCC(NC(=O)NC3CCCC3)C2=O)cc1C (centres undefined) | 0 | 0
Cc1ccc(-c2[nH]c3ccccc3c2C)cc1[N+](=O)[O-] | 64.0 | 0
COc1ccc(-c2nccc(C3CCCN(C(=O)Cc4ccccc4Cl)C3)n2)cc1 (centres undefined) | 0 | 0
O=C(NCC1(CO)CC1)c1cc(-c2ccccc2)on1 | 0 | 0
O=C(NC1CCCC1)N1CCCCC1c1nncn1-c1ccccc1 (centres undefined) | 0 | 0
CCOc1cccc(=NCc2ccccc2)c2c(C)[nH]c(C)c12 | 76 | 0
COCC(=O)N1CCCC2(C1)Nc1ccccc1NC2=NCc1ccccc1 (centres undefined) | 51.0 | 0
Cc1ccnc(N2CCC(C(=O)NCCCN3CCN(c4ccc(F)cc4)CC3)CC2)n1 | 0 | 0
O=C(CN1C(=O)C(c2ccccc2)=NC12CCCCC2)Nc1cccc(Cl)c1 | 89.0 | 0
CC1=C(C#N)C(=O)NC(=O)/C1=C\c1ccc(-c2cc([N+](=O)[O-])ccc2Cl)o1 | 0 | 0
Cc1c(Cl)cccc1S(=O)(=O)NCCC1CCN(C(=O)c2ccc(F)cc2)CC1 | 51 | 0
COc1ccc(-c2noc(C3CCN(CC(=O)Nc4c(C)cccc4C)CC3)n2)cc1 | 0 | 0
O=C1CC(c2ccccc2)CC2=C1C(c1ccc(Br)cc1)Nc1ccccc1N2 (centres undefined) | 79.0 | 0
O=C1NC(=Nc2ccc(F)cc2)S/C1=C/c1cccs1 | 0 | 0
c1ccc(Nc2nc(N3CCCC3)nc(N3CCNCC3)n2)cc1 | 0 | 0
